The source of these data is PubChem BioAssay (NCATS).

Inconclusive results are not listed. Active and inactive are the calls of the source. Calls follow the shape of the dose curve; as a rule, active = well fitted curve in the direction sought with a large enough effect; inconclusive = small, poorly fitted or top-dose-only effect, or another doubt; inactive = no such curve, though single readings can be large; an effect the other way counts as inactive or inconclusive.
Potency is read from the fitted curve at half-maximal effect.

The nature of one experiment: qHTS of pediatric cancer cell lines to identify multiple opportunities for drug repurposing: Primary screen for NB-EBc1 cells (AID 1347095).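 As to activity change, negative = cytotoxic: plate controls were DMSO neutral control for no effect and bortezomib for full effect.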 The following applies: NB-EBc1 neuroblastoma viability, CellTiter-Glo luminescence, 48 h; series mostly up to 46 µM. The method in brief:
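Phenotypic viability qHTS, 48 h compound exposure, CellTiter-Glo luminescence read-out; multi-concentration dosing so that potency and efficacy derive directly from the primary screen's curves.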
On to `N#Cc1c(O)c2c(-c3ccc(-c4ccccc4O)cc3)csc2[nH]c1=O`, for which the Potency entry is “inactive”.
Still for that read-out and setting: the figure for `OCc1ccc(-c2ccc(-c3ccc(CO)s3)o2)s1` is 14800 nM (active).
Still for that read-out and setting: the entry for `CC(=O)SC[C@@H](C)C(=O)N1CCC[C@H]1C(=O)N[C@@H](Cc1ccccc1)C(=O)O` is “inactive”; for `O=C(Cc1ccc(-c2ccc(OCCN3CCOCC3)cc2)cn1)NCc1ccccc1` it is 14.8 nM (active).
With `O=C(C=Cc1c(C(=O)O)[nH]c2cc(Cl)cc(Cl)c12)Nc1ccccc1`, the Potency entry was “inactive”.
Same read-out and setting: next, `C1=CCOCc2cc(ccc2OCCN2CCCC2)Nc2nccc(n2)-c2cccc(c2)OCC1`: 7430 nM (active).
`COC(=O)c1ccc2c(C(=Nc3ccc(N(C)C(=O)CN4CCN(C)CC4)cc3)c3ccccc3)c(O)[nH]c2c1`: the Potency was 2090 nM (active).
Same read-out and setting: the figure for `COCCn1c2c([n+](Cc3cnccn3)c1C)C(=O)c1ccccc1C2=O` is 93.5 nM (active); for `Nc1ccn([C@@H]2O[C@H](CO)[C@H](O)C2(F)F)c(=O)n1` it is 935 nM (active).
On the same count and under the same terms, the figure for `COc1cccc2nc(-c3cccs3)nc(NN3C(=O)C=C(C)C3=O)c12` is 332 nM (active); for `CNC(=O)c1cc(Oc2ccc(NC(=O)Nc3cc(C(C)(C)C)nn3-c3ccc4ncccc4c3)c(F)c2)ccn1` it is 2350 nM (active).
Same read-out and setting: next, `O=C(O)CCCc1c[nH]c2ccccc12`: 18700 nM (active); `COc1cc2c(Oc3ccc(NC(=O)C4(C(=O)Nc5ccc(F)cc5)CC4)cc3F)ccnc2cc1OCCCN1CCOCC1`: 4180 nM (active).
Consider `COc1ccc(CC2c3cc(OC)c(OC)cc3CC[N+]2(C)CCC(=O)OCCCCCOC(=O)CC[N+]2(C)CCc3cc(OC)c(OC)cc3C2Cc2ccc(OC)c(OC)c2)cc1OC` (stereo not given), for which the activity change, negative = cytotoxic was 16.9% [at 9.22 µM] (inactive).
In the case of `Cc1c(Cn2c(C)nc3c(C(=O)O)cc(N4CCOCC4)cc32)cccc1C(F)(F)F`, the Potency was 14800 nM (active).
Still for that read-out and setting: next, `CC1=C(CO)C(=O)O[C@@H]([C@@H](C)[C@H]2CC[C@H]3[C@@H]4C[C@H]5O[C@]56[C@@H](O)C=CC(=O)[C@]6(C)[C@@H]4CC[C@]23C)C1`: 469 nM (active).
Same read-out and setting: next, `C=C1C(=CC=C2CCC[C@]3(C)[C@@H]([C@H](C)C=C[C@H](C)C(C)C)CC[C@@H]23)C[C@@H](O)C[C@@H]1O`: 526 nM (active).
Take `C[C@]1(CO)CN(c2cc(C(=O)Nc3ccc4c(c3)-c3c(c(C(N)=O)nn3-c3ccc(F)cc3)CC4)c(Cl)cn2)C[C@@]1(C)CO`: the Potency is 5900 nM (active).
As for `NC(=O)Nc1cc(-c2cccc(F)c2)sc1C(=O)N[C@H]1CCCNC1`, the Potency is 296 nM (active).
Same read-out and setting: the figure for `Cc1cc(Nc2cc(NC(=O)c3c(Cl)cccc3Cl)ccn2)nc(N)n1` is 332 nM (active); for `CC(C)(C)c1cc(C(C)(C)C)c(NC(=O)c2c[nH]c3ccccc3c2=O)cc1O` it is “inactive”; for `CC=CC1=C(C(=O)O)N2C(=O)[C@H](NC(=O)[C@H](N)c3ccc(O)cc3)[C@@H]2SC1` it is “inactive”.
Same read-out and setting: the entry for `Clc1cccc(-n2nnnc2NCc2ccccc2Oc2ccccn2)c1Cl` is “inactive”; for `C=CC(=O)Nc1cc2c(Nc3ccc(F)c(Cl)c3)ncnc2cc1C#CC(C)(C)N1CCN(C)CC1` it is 2960 nM (active); for `CNC(=O)CN1CCC(Oc2cc3c(Nc4cccc(Cl)c4F)ncnc3cc2OC)CC1` it is 6.6 nM (active).
On the same count and under the same terms, next, `CC1(C)OC2=C(C(=O)c3ccccc3C2=O)[C@H](NCc2ccccc2)[C@H]1O`: 2350 nM (active).
With `CN1c2cc(O)c(N=NC(N)=O)cc2CC1S(=O)(=O)O` (stereo not given), the Potency entry was “inactive”.
For the compound `CCCCCCCCCC(=O)N[C@@H](Cc1c[nH]c2ccccc12)C(=O)N[C@H](CC(N)=O)C(=O)N[C@@H](CC(=O)O)C(=O)N[C@@H]1C(=O)NCC(=O)N[C@@H](CCCN)C(=O)N[C@@H](CC(=O)O)C(=O)N[C@H](C)C(=O)N[C@@H](CC(=O)O)C(=O)NCC(=O)N[C@H](CO)C(=O)N[C@@H]([C@@H](C)CC(=O)O)C(=O)N[C@@H](CC(=O)c2ccccc2N)C(=O)O[C@@H]1C`, the Potency entry was “inactive”.
The same measure, in the same setting: next, `CN1CC[C@@H](c2c(O)cc(O)c3c(=O)cc(-c4ccccc4Cl)oc23)[C@@H](O)C1`: 74.3 nM (active); `CC(C)c1ccc(Cn2ccc3c4c(N)nc(NC5CC5)nc4ccc32)cc1`: 4690 nM (active).
Still for that read-out and setting: next, `O=C(O)Cn1nnc(-c2cc(N3CCC(Oc4cc(F)ccc4Br)CC3)no2)n1`: “inactive”.
The same measure, in the same setting: next, `CN1CCN(c2ccc3nc(-c4c(N)c5c(F)cccc5[nH]c4=O)[nH]c3c2)CC1`: 3720 nM (active); `CC(=O)OCCN1C(=O)c2c(C)nc3ccc(S(=O)(=O)N4CCOCC4)cc3c2C1=O`: “inactive”.
Regarding `CCOc1ccccc1OCCNC(C)Cc1ccc(OC)c(S(N)(=O)=O)c1` (stereo not given), the Potency entry was “inactive”.

The next experiment in a line: qHTS of pediatric cancer cell lines to identify multiple opportunities for drug repurposing: Primary screen for U-2 OS cells (AID 1347096). Also: nearly all actives have a fitted effect of over 50% in size.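 As to activity change, negative = cytotoxic: plate controls were DMSO wells for no effect and bortezomib positive control wells for full effect.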 The conditions noted are these: U-2 OS viability, CellTiter-Glo luminescence, 48 h; series mostly up to 46 µM. An outline of the steps: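 Cells (500-1,000/well) in growth media were settled 5 h at 37 degrees C, then given compounds for 48 h. Viability was read as CellTiter-Glo luminescence. Primary runs used MIPE at 11 points (0.78 nM-46 µM) and NPC at 8 points (0.59 nM-46 µM); follow-ups used 11 points.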
With `N#Cc1c(O)c2c(-c3ccc(-c4ccccc4O)cc3)csc2[nH]c1=O`, the Potency result is “inactive”.
On to `OCc1ccc(-c2ccc(-c3ccc(CO)s3)o2)s1`, for which the Potency entry is “inactive”.
Still for that read-out and setting: next, `CC(=O)SC[C@@H](C)C(=O)N1CCC[C@H]1C(=O)N[C@@H](Cc1ccccc1)C(=O)O`: “inactive”; `O=C(Cc1ccc(-c2ccc(OCCN3CCOCC3)cc2)cn1)NCc1ccccc1`: 3720 nM (active); `O=C(C=Cc1c(C(=O)O)[nH]c2cc(Cl)cc(Cl)c12)Nc1ccccc1`: “inactive”.
Still for that read-out and setting: next, `C1=CCOCc2cc(ccc2OCCN2CCCC2)Nc2nccc(n2)-c2cccc(c2)OCC1`: “inactive”.
On the same count and under the same terms, the figure for `COCCn1c2c([n+](Cc3cnccn3)c1C)C(=O)c1ccccc1C2=O` is 118 nM (active).
As for `Nc1ccn([C@@H]2O[C@H](CO)[C@H](O)C2(F)F)c(=O)n1`, the Potency result was “inactive”.
In the case of `COc1cccc2nc(-c3cccs3)nc(NN3C(=O)C=C(C)C3=O)c12`, the Potency is 1870 nM (active).
Still for that read-out and setting: next, `O=C(O)CCCc1c[nH]c2ccccc12`: “inactive”; `COc1cc2c(Oc3ccc(NC(=O)C4(C(=O)Nc5ccc(F)cc5)CC4)cc3F)ccnc2cc1OCCCN1CCOCC1`: 14800 nM (active).
Same read-out and setting: the entry for `CCc1cc2c(cc1N1CCC(N3CCOCC3)CC1)C(C)(C)c1[nH]c3cc(C#N)ccc3c1C2=O` is “inactive”.
For `COc1ccc(CC2c3cc(OC)c(OC)cc3CC[N+]2(C)CCC(=O)OCCCCCOC(=O)CC[N+]2(C)CCc3cc(OC)c(OC)cc3C2Cc2ccc(OC)c(OC)c2)cc1OC` (stereo not given), the activity change, negative = cytotoxic was 3.34% [at 9.22 µM] (inactive).
Consider `Cc1c(Cn2c(C)nc3c(C(=O)O)cc(N4CCOCC4)cc32)cccc1C(F)(F)F`, for which the Potency result was “inactive”.
Still for that read-out and setting: the entry for `CC1=C(CO)C(=O)O[C@@H]([C@@H](C)[C@H]2CC[C@H]3[C@@H]4C[C@H]5O[C@]56[C@@H](O)C=CC(=O)[C@]6(C)[C@@H]4CC[C@]23C)C1` is “inactive”; for `C=C1C(=CC=C2CCC[C@]3(C)[C@@H]([C@H](C)C=C[C@H](C)C(C)C)CC[C@@H]23)C[C@@H](O)C[C@@H]1O` it is 3720 nM (active).
On the same count and under the same terms, the figure for `NC(=O)Nc1cc(-c2cccc(F)c2)sc1C(=O)N[C@H]1CCCNC1` is 935 nM (active); for `Cc1cc(Nc2cc(NC(=O)c3c(Cl)cccc3Cl)ccn2)nc(N)n1` it is 18700 nM (active); for `CC(C)(C)c1cc(C(C)(C)C)c(NC(=O)c2c[nH]c3ccccc3c2=O)cc1O` it is “inactive”.
Still for that read-out and setting: the entry for `CC=CC1=C(C(=O)O)N2C(=O)[C@H](NC(=O)[C@H](N)c3ccc(O)cc3)[C@@H]2SC1` is “inactive”; for `Clc1cccc(-n2nnnc2NCc2ccccc2Oc2ccccn2)c1Cl` it is “inactive”; for `C=CC(=O)Nc1cc2c(Nc3ccc(F)c(Cl)c3)ncnc2cc1C#CC(C)(C)N1CCN(C)CC1` it is 7430 nM (active).
In the case of `CC1(C)OC2=C(C(=O)c3ccccc3C2=O)[C@H](NCc2ccccc2)[C@H]1O`, the Potency is 9350 nM (active).
Same read-out and setting: next, `CN1c2cc(O)c(N=NC(N)=O)cc2CC1S(=O)(=O)O` (stereo not given): “inactive”; `CCCCCCCCCC(=O)N[C@@H](Cc1c[nH]c2ccccc12)C(=O)N[C@H](CC(N)=O)C(=O)N[C@@H](CC(=O)O)C(=O)N[C@@H]1C(=O)NCC(=O)N[C@@H](CCCN)C(=O)N[C@@H](CC(=O)O)C(=O)N[C@H](C)C(=O)N[C@@H](CC(=O)O)C(=O)NCC(=O)N[C@H](CO)C(=O)N[C@@H]([C@@H](C)CC(=O)O)C(=O)N[C@@H](CC(=O)c2ccccc2N)C(=O)O[C@@H]1C`: “inactive”.
As for `CN1CC[C@@H](c2c(O)cc(O)c3c(=O)cc(-c4ccccc4Cl)oc23)[C@@H](O)C1`, the Potency was 296 nM (active).
The same measure, in the same setting: next, `CC(C)c1ccc(Cn2ccc3c4c(N)nc(NC5CC5)nc4ccc32)cc1`: 18700 nM (active).
On the same count and under the same terms, the entry for `O=C(O)Cn1nnc(-c2cc(N3CCC(Oc4cc(F)ccc4Br)CC3)no2)n1` is “inactive”; for `CN1CCN(c2ccc3nc(-c4c(N)c5c(F)cccc5[nH]c4=O)[nH]c3c2)CC1` it is 18700 nM (active); for `CC(=O)OCCN1C(=O)c2c(C)nc3ccc(S(=O)(=O)N4CCOCC4)cc3c2C1=O` it is “inactive”.
The same measure, in the same setting: next, `CCOc1ccccc1OCCNC(C)Cc1ccc(OC)c(S(N)(=O)=O)c1` (stereo not given): “inactive”.
